Bioassay records: PubChem, The Scripps Research Institute Molecular Screening Center
EBNA-1 inhibitor: blocks EBNA-1 binding to DNA; EBNA-1 DNA binding, fluorescence polarization; inhibition, % at 14.8 µM; 300,000 compounds, 0.34% hits; in the data active = inhibition above about 28%
MsrA inhibitor: inhibits bovine methionine sulfoxide reductase A | purified bovine MsrA, absorbance read-out | inhibition, % at 15.5 µM | 360,000 compounds, 0.75% hits; in the data active = inhibition above about 4.5%
MsrA act: bovine methionine sulfoxide reductase A activation | purified bovine MsrA, absorbance read-out | 360,000 compounds, 0.3% hits | activation, % at 10.6 µM | AID 602163; in the data active = activation above about 7.5%
PP5 inh: inhibitors of human protein phosphatase 5 (PP5) | P53041 | purified PP5c, OMFP substrate fluorescence | inhibition, % at 6.7 µM | 320,000 compounds, 0.18% hits | AID 1987;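 active = inhibition above the campaign's mean inhibition across all tested compounds plus 3 SD, cut at about 9.5% in these data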
PP1 inh: counter-screen for PP5 inhibitors: inhibitors of human PP1-alpha; purified PP1alpha, OMFP fluorescence; inhibition, % at 6.7 µM; 320,000 compounds, 0.9% hits;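 active = inhibition above the mean inhibition of all tested compounds plus 3 SD, computed separately for each screening campaign, cut at about 15% in these data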
Target sequence (P62136 whole entry, looked up): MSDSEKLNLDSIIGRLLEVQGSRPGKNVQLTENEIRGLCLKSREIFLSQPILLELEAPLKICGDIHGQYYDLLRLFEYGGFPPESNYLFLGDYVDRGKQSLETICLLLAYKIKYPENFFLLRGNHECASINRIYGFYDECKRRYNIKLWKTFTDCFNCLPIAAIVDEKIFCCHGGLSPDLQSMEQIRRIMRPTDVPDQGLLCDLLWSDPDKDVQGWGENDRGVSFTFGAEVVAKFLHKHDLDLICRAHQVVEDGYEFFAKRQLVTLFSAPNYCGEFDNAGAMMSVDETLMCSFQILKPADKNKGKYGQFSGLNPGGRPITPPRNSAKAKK
ZTA counter: ZTA (EBV) inhibition in EBNA-1 counter-screen | ZTA-DNA binding, fluorescence polarization | inhibition, % at 11 µM | 320,000 compounds, 0.15% hits | AID 2234; in the data active = inhibition above about 33%
Target sequence (P03206 whole entry, looked up): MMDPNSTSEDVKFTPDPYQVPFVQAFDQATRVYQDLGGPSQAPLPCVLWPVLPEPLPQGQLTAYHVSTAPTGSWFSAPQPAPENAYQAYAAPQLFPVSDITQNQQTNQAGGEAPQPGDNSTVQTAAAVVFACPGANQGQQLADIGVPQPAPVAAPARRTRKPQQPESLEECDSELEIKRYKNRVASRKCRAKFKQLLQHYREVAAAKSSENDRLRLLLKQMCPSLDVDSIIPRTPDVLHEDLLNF
PP1 inh confirm: confirmation of human PP1 phosphatase inhibitors. purified PP1alpha, OMFP substrate fluorescence. 1,900 compounds, 52% hits. AID 2358. shares compounds with PP1 inh. inhibition, % at 6.7 µM;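 active = mean PP1 inhibition above a set limit taken from the earlier primary screen, cut at about 15% in these data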
PP5 inh counter: PP5 phosphatase inhibition, counter-screen for PP1 inhibitors | shares compounds with PP1 inh | purified PP5c, OMFP fluorescence | inhibition, % at 6.7 µM | 1,900 compounds, 4% hits | AID 2360;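 active = mean PP5 inhibition over triplicate wells above about 9.5% taken from the earlier PP1 screen, limit read from the data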
Of the large screens only hits and unclear results are named; the others gave an inactive call (follow-up assays come after a bar, where shown). This is a sample that favours compounds with a hit; in the whole collection about 2.3% have one here.

C#CCN1C=C(C(=O)OCC)C(C)NS1(=O)=O (configuration not stated)	none (no result: EBNA-1 inhibitor, PP5 inh, PP1 inh, ZTA counter)
Cc1cc(-c2ccc3c(c2)COc2c4ccccc4nn2-3)on1	PP1 inh 25 | PP1 inh confirm 26 | PP5 inh counter inactive
O=C(N/N=C/c1ccc(F)cc1)c1cc(-c2ccco2)nc2ccccc12	PP1 inh 19 | PP1 inh confirm inactive | PP5 inh counter inactive
O=C(NC1CC1)C1Nc2ccc(OC(F)(F)F)cc2C2C=CCC12 (configuration not stated)	none
N#CC1CCN(C(=O)c2ccc3c(Cl)c4c(nc3c2)CCCC4)CC1	PP1 inh 23 | PP1 inh confirm inactive | PP5 inh counter inactive
CCN1CCN(C2=C(NS(=O)(=O)c3ccc(C)cc3)C(=O)c3ccccc3C2=O)CC1	none
COc1ccc(C[C@H]2CN3C(=NC[C@@H]3Cc3ccccc3)N2CCNC(=O)c2ccc(C)c(Br)c2)cc1	PP1 inh 21.5 (no result: MsrA inhibitor) | PP1 inh confirm inactive | PP5 inh counter inactive
CC(C)c1cc2c(c(O)c1O)[C@@]13CCCC(C)(C)C1CC2OC3=O (some centres not stated)	PP1 inh 44.1 | PP1 inh confirm inactive | PP5 inh counter inactive
O=C(Nc1ccccc1)c1ccc2nc(-c3ccco3)c(-c3ccco3)nc2c1	PP1 inh 21 | PP1 inh confirm inactive | PP5 inh counter inactive
C#CCOCCOCCOCCNc1nc(N2CCN(C(=O)CCCCCCCCCCNC(=O)[C@H](CCCCN)n3cc(CCO)nn3)CC2)nc(N2CCN(C(=O)CCCCCCCCCCNC(=O)[C@@H]([C@H](C)O)n3cc(C)nn3)CC2)n1	none (no result: MsrA inhibitor)
O=C(CN(C(=O)c1csnn1)c1ccc(Cl)cc1)NCCc1ccccc1	none
O=C(N/N=C/c1ccc([N+](=O)[O-])o1)c1cc(-c2ccc(-c3ccccc3)cc2)nc2ccccc12	PP1 inh 27 | PP1 inh confirm 29 | PP5 inh counter inactive
COc1ccc(C[C@H]2CN3C(=NC[C@@H]3Cc3ccc(O)cc3)N2C[C@H](C)NC(=O)c2ccc(C)c(Br)c2)cc1	PP1 inh 18.1 (no result: MsrA inhibitor) | PP1 inh confirm inactive | PP5 inh counter inactive
O=C(Nc1nc(-c2nc3ccccc3s2)cs1)c1ccco1	PP1 inh 23.4 | PP1 inh confirm 25.9 | PP5 inh counter inactive
CC1CCCN(CCCNC(=O)c2coc3nc4ccccc4nc23)C1 (configuration not stated)	none
Cc1cccc(N2C(=O)CC(N3CCN(c4ccccn4)CC3)C2=O)c1 (configuration not stated)	none
Cc1cccc(C)c1NC(=O)CNC(=O)c1ccc(NS(=O)(=O)c2ccc3[nH]c(=O)[nH]c3c2)cc1	PP1 inh 93 | PP1 inh confirm inactive | PP5 inh counter inactive
COc1ccccc1N1CCN(C2CCN(C(=O)COc3ccccc3)CC2)CC1	none
O=C(Cn1c2ccccc2c2nc3n(c(=O)c21)CCS3)Nc1ccccc1C(F)(F)F	none
CCCc1cc(-c2ccc3c(c2)COc2c4ccccc4nn2-3)on1	PP1 inh 18 | PP1 inh confirm 19 | PP5 inh counter inactive
CCOC(=O)Cn1nc(-c2ccccc2)ccc1=O	none
CC1(O)C(=O)C=C2C=C(c3ccsc3)OC=C2C1=O (configuration not stated)	PP1 inh 18 (no result: MsrA inhibitor, MsrA act) | PP1 inh confirm inactive | PP5 inh counter inactive
COc1cc(OC)c(C2C=CC(=O)CC2)c(OC)c1 (configuration not stated)	none (no result: EBNA-1 inhibitor, PP5 inh, PP1 inh, ZTA counter)
COc1ccc(C2=NN(C(=O)c3cccs3)C(c3ccccc3O)C2)cc1 (configuration not stated)	PP1 inh 27 | PP1 inh confirm 19 | PP5 inh counter inactive
c1ccc2c(-c3[nH]ncc3CNCCCn3ncc4ccccc43)cccc2c1	none
CC(C)N1C(=O)CSC1c1ccc(Br)cc1 (configuration not stated)	PP1 inh 87 | PP1 inh confirm inactive | PP5 inh counter inactive
O=C(NCc1ccccc1)c1ccc2nc(-c3ccco3)c(-c3ccco3)nc2c1	PP1 inh 28 | PP1 inh confirm inactive | PP5 inh counter inactive
O=C(NCC1COc2ccccc2O1)C1CCCN(S(=O)(=O)c2cnc[nH]2)C1 (configuration not stated)	none
COc1ccc(C[C@H]2CN3C(=NC[C@H]3Cc3ccccc3)N2CCNC(=O)c2ccc(C)c(Br)c2)cc1	PP1 inh 18.9 (no result: MsrA inhibitor) | PP1 inh confirm inactive | PP5 inh counter inactive
Nc1nn2c(-c3ccccc3)cc(=O)[nH]c2c1N=Nc1ccc(O)cc1	PP1 inh 28.2 | PP1 inh confirm 20.2 | PP5 inh counter inactive
CCC(=O)OC1(C)C(=O)C=C2C=C(c3ccsc3)OC=C2C1=O (configuration not stated)	none (no result: MsrA inhibitor)
COc1ccccc1C1NC(=O)NC(C)=C1C(=O)OCC1CCCCC1 (configuration not stated)	none (no result: EBNA-1 inhibitor, PP5 inh, PP1 inh, ZTA counter)
COc1ccc(CNC(=S)N2CCN(Cc3ccccc3)CC2)cc1	none
NC(=O)[C@H](Cc1cc2ccccc2s1)NC(=O)[C@@H]1CC2(CC(c3cccc(NC(=O)[C@@H]4CCC(=O)N4)c3)=NO2)CN1C(=O)/C=C/c1c(F)cccc1Cl (some centres not stated)	PP1 inh 30 (no result: MsrA inhibitor) | PP1 inh confirm 20 | PP5 inh counter inactive
CC(C)CN(CC(C)C)S(=O)(=O)N1CCC(C(=O)NCc2ccco2)CC1	none
CN1C(=O)C(O)(CC(=O)/C=C\c2ccc3c(c2)OCO3)c2ccccc21 (configuration not stated)	none
Cc1ccc(-c2nnc(SCC(=O)N/N=C/c3ccc(C)s3)n2-c2ccc(C)cc2)cc1	PP1 inh 19.6 | PP1 inh confirm inactive | PP5 inh counter inactive
NC(=O)c1nn(-c2ccccc2)nc1NC(=O)CN1CCCCC1	PP1 inh 47 | PP1 inh confirm inactive | PP5 inh counter inactive
c1ccc(-c2nc(N3CCCCCC3)c3ccccc3n2)nc1	PP1 inh 26.9 | PP1 inh confirm 25.6 | PP5 inh counter inactive
CCCCC(CC)CN=C(N)NC(N)=NCCCCCCN=C(N)NC(N)=NCC(CC)CCCC (configuration not stated)	MsrA act 9.7, PP1 inh 46 (no result: MsrA inhibitor) | PP1 inh confirm 29 | PP5 inh counter inactive
C/C=C\C=C/C(=O)Nc1cccc(C2=NOC3(C2)C[C@@H](C(N)=O)N(C(=O)/C=C/C=C\C)C3)c1 (some centres not stated)	PP1 inh 31 (no result: MsrA inhibitor) | PP1 inh confirm inactive | PP5 inh counter inactive
CC(=O)c1cccc(NS(=O)(=O)c2ccc3c(c2)oc(=O)n3C)c1	none
C=C(C)C(=O)Nc1cccc(C2=NOC3(C2)C[C@@H](C(N)=O)N(C(=O)C(=C)C)C3)c1 (some centres not stated)	none
NC(=O)CC(NC(=O)Cc1ccc(Br)cc1)c1ccc(N2CCC(Cc3ccccc3)CC2)c([N+](=O)[O-])c1 (configuration not stated)	PP1 inh 23 | PP1 inh confirm inactive | PP5 inh counter inactive
CN(c1ccccc1)c1ccc(/C=C(\CCC(=O)O)c2nc3ccccc3s2)cc1[N+](=O)[O-]	PP1 inh 26.0 | PP1 inh confirm inactive | PP5 inh counter inactive
NS(=O)(=O)c1ccc(N/N=C/c2cn(-c3ccccc3)nc2-c2cccs2)c([N+](=O)[O-])c1	PP1 inh 26.3 | PP1 inh confirm 26.2 | PP5 inh counter inactive
O=S(=O)(c1cccs1)N1CCN(Cc2cccc(F)c2)CC1	PP1 inh 27 | PP1 inh confirm inactive | PP5 inh counter inactive
